ATG4B inh = ATG4B protease inhibitors, primary screen, biochemical, fluorescence, uHTS; ATG4B cleavage of LC3-PLA2, NBD-HPC fluorescence, 1 h; hit rate 0.51% among 340,000; Cysteine protease ATG4B (Homo sapiens), Q9Y4P1; inhibition, % at 8.33 µM; in the data active = inhibition above about 40%
Target sequence (Q9Y4P1 whole entry, looked up): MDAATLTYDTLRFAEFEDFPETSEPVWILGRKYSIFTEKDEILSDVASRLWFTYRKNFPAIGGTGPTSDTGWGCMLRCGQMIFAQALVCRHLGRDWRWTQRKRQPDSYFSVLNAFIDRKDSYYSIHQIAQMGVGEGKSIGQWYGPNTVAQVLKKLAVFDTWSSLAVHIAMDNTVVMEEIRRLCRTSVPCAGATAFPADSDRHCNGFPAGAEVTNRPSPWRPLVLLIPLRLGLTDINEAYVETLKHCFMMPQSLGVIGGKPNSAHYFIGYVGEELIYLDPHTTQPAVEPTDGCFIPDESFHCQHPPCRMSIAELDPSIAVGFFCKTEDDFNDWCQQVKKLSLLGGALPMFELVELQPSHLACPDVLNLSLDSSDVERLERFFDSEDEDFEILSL
DAGLB inhibitor = DAGLB lipase inhibitors, primary screen, biochemical, fluorescence, HTS | Diacylglycerol lipase-beta (Homo sapiens), Q8NCG7 | HEK293T DAGLB membrane lysate, EnzChek fluorogenic substrate | inhibition, % at 5.17 µM | hit rate 0.059% among 340,000 | AID 504411, 2011; in the data active = inhibition above about 34%;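 note: 0% = enzyme with vehicle and 100% = wells lacking enzyme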
PAFAH2 inh = PAFAH2 enzyme inhibitors, primary screen, biochemical, fluorescence polarization, human | AID 492956, 2010 | hit rate 0.99% among 340,000 | recombinant PAFAH2, FP-rhodamine activity probe | Platelet-activating factor acetylhydrolase 2, cytoplasmic (Homo sapiens), Q99487 | inhibition, % at 3.39 µM;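 active = inhibition above the mean over all tested compounds plus 3 SD, cut at about 30% in these data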;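 note: inhibitors block probe labeling of enzyme so polarization drops; 0% = enzyme with DMSO and 100% = wells lacking PAFAH2 protein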
PAFAH1B2 FP inh = PAFAH1B2 enzyme inhibitors, primary screen, biochemical, fluorescence polarization, human | Platelet-activating factor acetylhydrolase IB subunit alpha2 (Homo sapiens), P68402 | recombinant PAFAH1B2, FP-rhodamine activity probe | inhibition, % at 3.39 µM | hit rate 1.2% among 340,000 | AID 492953, 2010;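 active = inhibition above the mean of all tested compounds plus 3 SD, cut at about 24% in these data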;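 note: 0% = enzyme with DMSO and 100% = wells lacking PAFAH1B2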
PAFAH1B3 FP inh = PAFAH1B3 enzyme inhibitors, primary screen, biochemical, fluorescence polarization, human. AID 492972, 2010. Platelet-activating factor acetylhydrolase IB subunit alpha1 (Homo sapiens), Q15102. inhibition, % at 3.39 µM. hit rate 0.28% among 340,000. recombinant PAFAH1B3, FP-rhodamine probe;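 active = inhibition above the screen-wide average of all tested compounds plus 3 SD, cut at about 25% in these data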;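 note: 0% = enzyme with DMSO only and 100% = wells lacking PAFAH1B3 protein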
Target sequence (Q15102 whole entry, looked up): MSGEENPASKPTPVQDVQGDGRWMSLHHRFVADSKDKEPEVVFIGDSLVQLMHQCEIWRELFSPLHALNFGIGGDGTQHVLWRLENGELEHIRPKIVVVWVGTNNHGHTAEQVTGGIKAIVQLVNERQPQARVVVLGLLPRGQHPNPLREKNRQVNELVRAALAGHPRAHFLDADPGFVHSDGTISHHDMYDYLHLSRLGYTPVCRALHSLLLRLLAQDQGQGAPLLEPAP
pPAFAH FP inh = pPAFAH enzyme inhibitors, primary screen, biochemical, fluorescence polarization, human; Platelet-activating factor acetylhydrolase (Homo sapiens), Q13093; recombinant pPAFAH, FP-rhodamine probe fluorescence polarization; inhibition, % at 3.39 µM; hit rate 1.5% among 330,000; AID 463082, 2010;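 active = inhibition above the mean inhibition across the screen plus 3 SD, cut at about 25% in these data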;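 note: inhibitors block binding of the rhodamine activity-based probe so polarization drops; 0% = enzyme with DMSO and 100% = wells lacking pPAFAH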
DAGLB inh conf = DAGLB lipase inhibitors, retest, confirmation, biochemical, fluorescence, HEK293T membranes; inhibition, % at 5.17 µM; HEK293T DAGLB membrane lysate, EnzChek fluorogenic substrate; shares compounds with DAGLB inhibitor; hit rate 73% among 190;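 active = mean inhibition over triplicate wells above a set limit taken from the primary lipase screen, cut at about 34% in these data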;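 note: 0% = DAGLB with DMSO and 100% = wells lacking DAGLB enzyme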
The depositor's hits bear a star; nt = no result shown. An excerpt weighted towards active compounds, which were near 3% of everything screened.

SMILES	ATG4B inh	DAGLB inhibitor	PAFAH2 inh	PAFAH1B2 FP inh	PAFAH1B3 FP inh	pPAFAH FP inh	DAGLB inh conf
Cc1cc(C)c2c(n1)SCC(=O)N2CC(=O)Nc1ccc(Br)c(C)c1	3.0	0.5	-6.2	-0.1	14.5	2.9	nt
CCOc1ccc2c(c1)-c1c(ssc1=S)C(C)(C)N2	-11.5	38.6*	-9.0	4.4	8.3	10.4	35.2*
O=C1CC(=C(c2ccccc2)c2ccccc2)C(=O)N1CCCCN1CCN(c2cccc(Cl)c2)CC1	-8.5	44.7*	-1.6	0.3	1.9	1.9	53.1*
COc1ccc(-n2c(CCc3ccccc3)nnc2SCC(=O)NCc2ccccc2)cc1	-13.4	1.0	1.3	6.1	-3.7	11.2	nt
O=C(COC(=O)c1ccc2c(c1)OCCO2)Nc1ccccc1C(F)(F)F	nt	-10.0	nt	nt	nt	nt	nt
N#CC(C#N)=NNc1ccc([N+](=O)[O-])cc1	6.5	39.2*	2.8	3.7	10.1	14.1	58.4*
CCc1ccc(C(=O)C[n+]2cccc3cc(OC)ccc32)cc1	0.3	1.9	6.1	4.8	-1.8	nt	nt
CN(c1ccccc1)c1ccc(/C=C(/CCC(=O)O)c2nc3ccccc3s2)cc1[N+](=O)[O-]	23.4	35.1*	40.6*	93.7*	11.9	nt	49.6*
Cc1ccc(/C(N)=N/OC(=O)c2ccc3c(c2)OCO3)cc1	5.5	-13.0	24.9	3.6	2.0	-0.7	nt
O=C1c2ccccc2C(=O)c2c1cccc2N1CCCC1	34.2	36.4*	7.8	4.7	8.8	19.5	39.4*
O=C(NC(C(=O)N/N=C/c1c2ccccc2cc2ccccc12)c1n[nH]c(=O)c2ccccc12)c1ccccc1 (stereo not drawn)	-2.4	39.9*	-12.4	-2.7	1.8	-0.1	37.5*
O=C(c1cc(F)c(F)cc1Cl)N1CCN(CCc2ccccc2)CC1	-1.3	0.0	-5.5	4.9	5.7	0.9	nt
CC(=O)c1c(C)oc2ccc(NS(=O)(=O)c3ccc(O)c(C(=O)O)c3)cc12	-3.4	57.0*	11.5	-0.8	6.3	4.6	53.5*
O=C1NC(=Nc2ccccc2Cl)S/C1=C\c1cccc([N+](=O)[O-])c1O	27.0	36.2*	49.8*	14.0	21.7	33.8*	32.3
COc1cccc(C(=O)Nc2cccc(C(=O)NC3=NN(c4c(Cl)cc(Cl)cc4Cl)C(=O)C3)c2)c1	4.9	35.6*	-11.8	5.4	21.9	29.9*	17.4
CCOc1ccc2c(c1)-c1c(ssc1=S)C(C)(C)N2C(=O)CSC1=NCCS1	-2.5	20.1	1.0	4.9	11.7	9.3	nt
CN(C)c1ccc(N=Nc2ccccc2C(=O)OCC(=O)Nc2ccccc2C(F)(F)F)cc1	13.6	35.2*	-3.5	0.9	0.1	nt	59.5*
Nc1cc2c(cc1[N+](=O)[O-])-c1ccccc1C2=NO	0.4	34.8*	4.7	1.8	3.5	nt	32.2
O=C(OCC(=O)N1CCCC1)c1cc(Cl)ccc1[N+](=O)[O-]	2.4	-2.0	7.9	3.4	2.7	0.2	nt
COc1ccc(-c2noc(CSc3nnc(CCc4ccccc4)n3-c3ccccc3)n2)cc1OC	-17.2	-2.0	-2.3	-4.6	-2.3	5.8	nt
O=C(CSc1ncccn1)Nc1cccc(S(=O)(=O)N2CCOCC2)c1	0.6	-1.8	-0.6	0.8	7.6	1.7	nt
Nc1nc(-c2ccccc2)c(N=Nc2ccc(Cl)cc2)s1	6.7	51.4*	4.5	-0.5	-7.6	3.5	84.2*
CCN1C(c2ccccc2)=C(c2ccccc2)S/C1=C/C=C1\SC(=S)N(C)C1=O	-6.8	38.6*	-25.4	-14.0	-22.5	nt	21.7
CCc1cccc(CC)c1NC(=O)Cn1c(-c2ccccc2Cl)nc2ccccc21	0.9	-7.8	0.1	3.6	10.1	6.7	nt
O=S(=O)(NC1CC1)c1ccc(S(=O)(=O)N(Cc2ccccn2)C2CC2)cc1	-7.7	2.8	-0.8	5.8	-1.9	4.2	nt
SMILES	ATG4B inh	DAGLB inhibitor	PAFAH2 inh	PAFAH1B2 FP inh	PAFAH1B3 FP inh	pPAFAH FP inh	DAGLB inh conf
O=C1CC(c2ccccc2)=C(c2ccccc2)C1	-0.1	70.6*	0.9	20.2	7.0	nt	-5.2
N#Cc1c(NC(=O)c2ccc(Cn3cc(Br)cn3)o2)sc2c1CCCCC2	-8.6	-9.1	2.2	3.2	-7.4	14.0	nt
O=C(CSc1nc2ccccc2o1)N1CCCC1	-9.5	49.1*	-1.4	6.1	5.0	2.7	1.2
O=[N+]([O-])c1cc([N+](=O)[O-])c2oc(-c3ccccc3)c(Br)c2c1O	28.7	36.9*	45.8*	42.6*	28.5*	nt	37.2*
Cc1cc(-c2ccc(NS(=O)(=O)c3ccccc3)c(C)c2)ccc1NS(=O)(=O)c1ccccc1	17.2	-0.2	-11.6	-3.0	-10.8	nt	nt
COc1ccccc1NC(=O)C(=O)N(c1cccnc1)C(C(=O)NC(C)(C)C)c1ccccc1F (stereo not drawn)	-9.0	-2.2	7.7	0.5	4.8	6.6	nt
N#C/C(N=Nc1ccccc1O)=N\Nc1ccccc1O	-2.5	41.2*	41.2*	36.2*	49.7*	20.0	82.7*
COc1ccc(CNC(=O)COC(=O)c2[nH]c(C)c(C(C)=O)c2C)cc1OC	4.4	1.6	0.6	-4.4	2.1	-2.5	nt
O=C(COC(=O)/C=C/c1ccccc1)Nc1cccnc1Cl	-0.1	-5.1	27.5	6.3	3.5	-0.7	nt
NC(=O)c1ccc(NC(=O)COC(=O)c2cc3c(s2)CCC3)cc1	6.6	-1.8	11.1	0.0	6.1	7.9	nt
Cc1ccccc1NC(=O)Cc1nc(COC(=O)C(NC(=O)c2ccccc2C)C(C)C)cs1 (stereo not drawn)	-18.8	-1.5	5.4	3.3	3.1	9.6	nt
O=C1N[C@@H](Cc2c[nH]c3ccccc23)C(=O)N[C@H]1Cc1ccccc1	-4.4	1.4	-3.5	3.4	5.2	nt	nt
Cc1ccnc(NS(=O)(=O)c2ccc(NC(=O)C34CC5CC(CC(C5)C3)C4)cc2)n1	-0.9	3.9	3.3	17.5	2.8	4.3	nt
COc1ccc(N(CC(=O)NCc2ccco2)S(C)(=O)=O)cc1	2.3	64.9*	6.7	-4.0	-7.1	-2.3	-8.9
Cc1nc(SCC(=O)N2CC(=O)Nc3ccccc32)nc(C)c1C	0.2	-0.8	-1.1	0.8	5.3	1.3	nt
CCOC(=O)c1[nH]c2ccc(Cl)cc2c1-c1ccccc1	-0.1	-7.3	-5.2	1.6	0.5	1.1	nt
Cc1ccc(NC(=O)Nc2cccnc2)cc1NC(=O)Nc1cccnc1	-9.3	37.1*	-7.1	-9.8	2.0	-4.1	31.6
N#Cc1c(-c2cccc(F)c2)cc(-c2ccccc2)nc1Br	-3.8	-2.5	-4.5	-1.5	10.7	2.3	nt
